Luc counter – Counterscreen for Luciferase (Kinase-Glo TM) Inhibition | AID 1379, 2008 | Potency, µM (titrated, usually from 38.3 µM), actives largely listed as inhibitors | Kinase-Glo luciferase, ATP luminescence, 8 min | Luciferin 4-monooxygenase (Photuris pensylvanica), Q27757 | 0.28% of 200,000 active; further: nearly all actives have a fitted effect of over 60% in size
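Kinase-Glo luciferase light output from ATP and luciferin was measured with 10 uM ATP, within the enzyme's linear range. Buffer: 50 mM imidazole pH 7.2, 50 mM KCl, 7 mM MgCl2, 0.01% Tween 20, 0.05% BSA; luminescence read after 8 min at ambient temperature.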
SMN2 splice enh – qHTS Assay for Enhancers of SMN2 Splice Variant Expression; HEK293 SMN2-luciferase splicing reporter, luminescence, 30-36 h; Potency, µM (titrated, usually from 46.1 µM), hits mostly activators; 2.8% of 210,000 active; further: nearly all actives have a fitted effect of over 55% in size
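HEK293 cells carry an SMN2 […]–luciferase reporter in which exon 7 inclusion puts luciferase in frame. Cells were plated 10-12 h before compound addition, then incubated 30-36 h at 37C. ONE-Glo luminescence was read; sodium butyrate at 4.5 mM final served as control.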
NPC1 promoter act – qHTS Assay for NPC1 Promoter Activators. 2.4% of 320,000 active. Potency, µM (titrated, usually from 9.22 µM), most hits filed as activators. Huh7 NPC1 promoter luciferase reporter, 24 h; further: nearly all actives have a fitted effect of over 60% in size
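Huh7 cells stably carrying NPC1 promoter–luciferase, plated in Opti-MEM with 10% FBS for 2 h, were exposed to compound in DMSO for 24 h at 37 °C; luciferase reagent was added for 10 min and luminescence read.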
ELG1 genotoxic – qHTS screen for small molecules that induce genotoxicity in human embryonic kidney (HEK293T) cells expressing luciferase-tagged ELG1. HEK293T ELG1-luciferase reporter, luminescence, 16 h. Potency, µM (doses to about 46 µM), hits mostly activators. 1.3% of 330,000 active; further: nearly all actives have a fitted effect of over 60% in size
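ELG1-luciferase HEK293T cells, 2,000/well; compound pinned in; 16 hr, 37 °C, 5% CO2; ONE-Glo, 30 min RT; luminescence on CCD imager.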
FLuc counter – qHTS profiling assay for firefly luciferase inhibitor/activator using purifed enzyme and Km concentrations of substrates (counterscreen for miR-21 project) | Luciferin 4-monooxygenase (Photinus pyralis), P08659 | purified FLuc, Km substrates, luminescence inhibition | Potency, µM (highest dose often 57.5 µM), usual class: inhibitors | 6.9% of 360,000 active | AID 588342, 2011; further: nearly all actives have a fitted effect of over 55% in size
Target sequence (P08659 whole entry, looked up): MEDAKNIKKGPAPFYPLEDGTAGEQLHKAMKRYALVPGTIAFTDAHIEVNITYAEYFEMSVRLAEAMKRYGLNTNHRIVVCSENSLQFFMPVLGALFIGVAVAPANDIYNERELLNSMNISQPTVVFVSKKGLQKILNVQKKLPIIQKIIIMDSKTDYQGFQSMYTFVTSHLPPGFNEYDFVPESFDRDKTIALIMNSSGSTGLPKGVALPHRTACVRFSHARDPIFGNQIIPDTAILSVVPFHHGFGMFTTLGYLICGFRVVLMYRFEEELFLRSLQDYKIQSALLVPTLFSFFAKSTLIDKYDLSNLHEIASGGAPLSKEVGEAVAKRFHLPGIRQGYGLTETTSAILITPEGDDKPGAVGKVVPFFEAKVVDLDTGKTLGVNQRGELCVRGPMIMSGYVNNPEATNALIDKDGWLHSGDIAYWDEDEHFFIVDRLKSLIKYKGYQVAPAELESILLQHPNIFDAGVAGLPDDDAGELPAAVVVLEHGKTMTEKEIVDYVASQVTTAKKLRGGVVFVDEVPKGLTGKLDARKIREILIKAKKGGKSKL
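Purified P. pyralis luciferase, 10 nM final, with Km-level 10 uM D-luciferin and 10 uM ATP in 50 mM Tris acetate pH 7.5, 10 mM Mg acetate, 0.01% Tween-20, 0.05% BSA; 6-point qHTS titration about 60 µM downward; luminescence read.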
Rab9 prom act – qHTS Assay for Rab9 Promoter Activators | AID 485297, 2010 | Potency, µM (titrated, usually from 9.22 µM), hits mostly activators | Huh7 Rab9 promoter-luciferase reporter, luminescence, 24 h | 2.8% of 320,000 active; further: nearly all actives have a fitted effect of over 60% in size
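Promoter activation is measured as luciferase luminescence in Huh7 cells stably transfected with a Rab9 promoter–luciferase construct, following 24 h compound exposure at 37 °C and 10 min reagent incubation at ambient temperature.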
A number is an active result; . = inactive; ? = inconclusive; / = no result shown; [ ] = remark or other dose. Only some compounds are listed: those with a hit (about 7.5% of all), similar ones and a draw of the others. The call rests on the fitted dose curve; in most records, active means well fitted curve in the direction sought with a large enough effect; inconclusive means small, poorly fitted or top-dose-only effect, or another doubt; inactive means no such curve, though single readings can be large; an effect the other way counts as inactive or inconclusive.

SMILES	Luc counter	SMN2 splice enh	NPC1 promoter act	ELG1 genotoxic	FLuc counter	Rab9 prom act
Cc1nc2sc(C(N)=O)c(N)c2c(-c2ccc(Br)cc2)c1C(=O)Nc1ccc(Cl)cc1	/	.	/	/	.	/
O=C(Nc1ccc2oc(-c3ccccc3)nc2c1)C1CCCO1 (stereo not drawn)	.	11µM	2.2µM	18µM	7.6µM	2.8µM
Fc1ccc(-c2cnn3c(-c4cccs4)ccnc23)cc1	.	3.16µM	4.47µM	.	0.757µM	3.98µM
CCSC1=N/C(=C\c2ccc(C(=O)O)cc2)C(=O)S1	.	.	.	.	9.5µM	.
COc1ccc(C(=O)CCNc2ccc3c(c2)OCCO3)cc1	.	.	?	.	13µM	.
CC(C)c1ccc(/C=C2\SC(=O)N(CC(=O)NC3C=CS(=O)(=O)C3)C2=O)cc1 (stereo not drawn)	/	/	.	.	1.2µM	.
C=C(C#N)C(=O)OCC	/	.	/	/	/	/
Cc1ccc(O)c(N=Nc2nccs2)c1	/	/	.	23µM	9.5µM	.
O=C(O)c1ccc2c(c1)C(=O)N(CCc1ccccc1)C2=O	/	/	.	.	.	.
COc1cccc(-c2cc3onc(-c4ccccc4)c3c(=O)n2C)c1	/	/	0.708µM	?	0.849µM	0.398µM
O=C(c1cc2ccccc2o1)N(Cc1nnc(-c2ccccc2Cl)o1)C1CC1	/	/	.	21µM	30µM	.
CC(C)(C)C(=O)Nc1nnc2n1CCS2	/	/	/	/	.	/
Cc1ccc(OC(=O)c2cccnc2)cc1	.	.	.	.	?	.
COc1cccc(C(=O)Nc2sc3c(c2C#N)CCN(C(C)=O)C3)c1	.	.	.	?	15.1µM	.
CC(c1ccco1)N(C(=O)c1cccc(Br)c1)c1ccccn1 (stereo not drawn)	/	/	.	.	.	.
CSc1ccc(/C=C/C(=O)c2c(O)cc(C)oc2=O)cc1	/	/	.	.	4.3µM	?
CCCOc1ccc(C(=O)CCNc2cccc(Cl)c2)cc1	.	.	.	.	.	.
O=C(Nc1ccc(F)cc1F)C1CCCN(c2ncnc3c2nc2n3CCCCC2)C1 (stereo not drawn)	/	/	.	.	.	.
COc1ccc2nc(N3CCCC(C(=O)NCCCN4CCN(C)CC4)C3)sc2c1 (stereo not drawn)	.	.	.	.	16.9µM	.
Cc1ccsc1C(=O)Nc1nccs1	/	/	?	.	?	?
CC1CCC2=C1C[C@H](C(C)(C)O)CC[C@@H]2C (stereo partly drawn)	.	.	/	/	/	/
COc1ccccc1/C=N/NC(=Nc1ccc(C)cc1)c1nc2ccccc2s1	.	.	.	?	17µM	.
O=C(NNC(=O)c1ccccc1F)c1ccc(-c2ccc(Cl)cc2)o1	/	/	.	.	?	.
O=C(CCc1nnc(CCCCc2ccccc2)o1)NCCn1cccn1	.	.	.	.	.	.
Cc1ccc(NC(=O)COc2ccc(Br)cc2CO)cc1	.	.	.	.	13µM	.
SMILES	Luc counter	SMN2 splice enh	NPC1 promoter act	ELG1 genotoxic	FLuc counter	Rab9 prom act
COc1ccc(S(=O)(=O)Nc2cccc(S(=O)(=O)N3CCCC3)c2)cc1OC	/	/	.	.	.	.
O=C(N/N=C/c1ccc([N+](=O)[O-])s1)c1ccccc1	.	.	.	.	.	.
COc1ccc(-n2nc(C(=O)Nc3cc(OC)c(OC)c(OC)c3)c(=O)n(C)c2=O)cc1	/	/	/	/	.	/
C/C(=N\Nc1cccc2cccnc12)c1ccc[nH]1	.	11µM	?	.	1.1µM	1.4µM
CC1CN(C(=O)c2cc([N+](=O)[O-])cc([N+](=O)[O-])c2)CC(C)O1 (stereo not drawn)	.	/	?	?	15µM	3.2µM
COc1ccccc1/C=N/NC(=O)c1sc(C)nc1C	.	.	.	.	?	.
Cc1ccccc1-c1nnc(SCC(=O)N2CCCc3ccccc32)o1	/	.	/	/	?	/
Cc1ccn(-c2ccc(NC(=O)c3cccs3)cc2)n1	/	/	0.71µM	?	3µM	0.63µM
CSc1ccc(CNc2ccc(C)c(C)c2)cc1	.	.	?	?	15µM	?
CC(C)CN1CCC2(CC1)CCN(C(=O)c1cnccn1)CC2	.	.	/	/	/	/
Fc1ccccc1/C=N/Nc1ncnc2ccccc12	.	11µM	.	?	1.7µM	3.2µM
O=C(Nc1ccc(Cl)cc1F)C1CC1c1ccccc1 (stereo not drawn)	/	/	.	.	?	.
CCC(=O)Oc1ccc(C(=O)Nc2ccc([N+](=O)[O-])cc2)cc1	.	14µM	2.8µM	.	.	?
Cc1nnc(SCc2ccc(Cl)cc2Cl)[nH]c1=O	.	.	.	?	?	.
O=C(O)CC1NCCc2ccccc21 (stereo not drawn)	/	/	.	.	.	.
O=C(Nc1cccc(Cl)c1)Nc1nc(-c2ccccc2)cs1	.	.	.	.	.	.
CC(C)NC(=O)c1ccc2c3n(nc2c1)-c1ccc(Cl)cc1CO3	/	/	1.3µM	?	1.9µM	1.4µM
O=C(N/N=C/c1ccco1)c1cc(-c2cccc(Br)c2)nc2ccccc12	.	.	.	.	4.78µM	.
O=C(Cn1nnc(-c2ccccc2Cl)n1)N1CCCCC1	/	/	?	?	17µM	4µM
CCCCNc1c(-c2ccc(SC3CCCCC3)cc2)nc2ccccn12	/	/	2.8µM	10µM	4.8µM	4µM
O=C1/C(=C/c2ccc([N+](=O)[O-])cc2)CCc2ccccc21	/	/	.	7.3µM	0.151µM	?
Cc1cccc(C)c1OCc1cc(C(=O)NCc2ccc(Cl)s2)no1	/	/	.	.	.	.
COC(=O)N1CCC2(CC1)CN(c1cccc(-c3ccccc3)c1)C2	.	.	/	/	/	/
COc1ccc(-c2noc(CCC(=O)Nc3ccc4c(c3)OCCO4)n2)cc1	.	.	.	.	17µM	.
Cc1cccc(OCCN2C(=O)C(=O)c3cccc(C)c32)c1	.	.	.	.	.	.
SMILES	Luc counter	SMN2 splice enh	NPC1 promoter act	ELG1 genotoxic	FLuc counter	Rab9 prom act
Cc1cc(N2CCN(C)CC2)nc2ccc(NC(=O)c3ccc4c(c3)OCO4)cc12	.	/	.	.	13.5µM	?
CC(C)CCNC(=O)c1ccc(Cl)c(NC(=O)c2ccccc2F)c1	.	/	.	.	.	.
Cc1ccc(NC(=O)N2CCC(C(=O)c3ccc(F)cc3)CC2)cc1	/	/	.	.	.	.
COc1ccc(C(CC(=O)O)NS(=O)(=O)c2ccc3c(c2)N(C(C)=O)CC(C)O3)cc1 (stereo not drawn)	/	/	.	.	.	.
CCOC(=O)/C(=N\Nc1ccccc1)S(=O)(=O)c1ccccc1	.	.	.	.	.	.
CN(C)c1ccc(/C=N/NC(=O)c2ccc(NC(=O)c3ccccc3)cc2)cc1	/	/	.	.	.	.
Cc1ccc2nc(SCC(=O)Nc3ncccn3)[nH]c2c1	/	/	.	.	.	.
COc1ccc(-c2c(C)nc3c(-c4ccc(F)cc4)cnn3c2N)cc1	/	/	0.501µM	?	0.849µM	0.447µM
